In PubChem BioAssay:
For some assays here: Results with a measured potency or affinity are listed apart. The source made the active and inactive calls.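 The calls were made as follows, unless noted: active = calcium signal cut by more than 3 SD below the full-agonist control yet still positive, in both repeats and the earlier primary screen; inactive = the rest.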

Assays:
[1] = system: TRPC4 beta (transient receptor potential cation channel C4), mouse; assay: activators of mouse TRPC4 channel, confirmation, cell-based, Fluo4 calcium, HEK293 TRPC4beta/mu-opioid, duplicates, 10 µM (AID 2426;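 active = fluorescence ratio normalized to control raised more than 50% in primary screen plus both repeat runs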); settings: Fluo4 calcium fluorescence, at 10 µM; stronger effect = higher value
[2] = system: transient receptor potential cation channel C4 beta (TRPC4), mouse; assay: activators of mouse TRPC4 channel, confirmation, cell-based, second round, Fluo4, HEK293 TRPC4beta/mu-opioid, 1 µM (AID 2461;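 active = primary screen active and over 50% activation in each of two duplicate runs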); settings: Fluo4 calcium fluorescence, at 1 µM; stronger effect = higher value
[3] = system: TRPC4 (transient receptor potential cation channel C4 beta), mouse; assay: positive allosteric modulators of mouse TRPC4, confirmation, cell-based, second round, Fluo-4, HEK293 TRPC4beta/mu-opioid, 1 µM (AID 2554;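 active = primary screen hit whose fluorescence ratio, in both repeats, exceeds the weak agonist control mean by 3 SD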); settings: DAMGO EC20, Fluo-4 calcium flux, at 1 µM; stronger effect = higher value
[4] = system: TRPC4 beta (transient receptor potential cation channel C4), mouse; assay: positive allosteric modulators of mouse TRPC4, confirmation, cell-based, Fluo-4, HEK293 TRPC4beta/mu-opioid (AID 2555;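 active = primary screen hit whose calcium fluorescence ratio, in both repeats, exceeds the weak agonist control mean by 3 SD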); settings: DAMGO EC20, Fluo-4 calcium flux, at 10 µM; stronger effect = higher value
[5] = target: Short transient receptor potential channel 4 (Mus musculus) (UniProt Q9QUQ5); assay: inhibitors of mouse TRPC4 channel, confirmation, cell-based, Fluo4, HEK293 TRPC4beta/mu-opioid (AID 2636); settings: DAMGO, Fluo4 calcium flux, at 10 µM; stronger effect = higher value
[6] = target: Short transient receptor potential channel 4 (Mus musculus) (UniProt Q9QUQ5); assay: inhibitors of mouse TRPC4 channel, confirmation, cell-based, second round, Fluo4, HEK293 TRPC4beta/mu-opioid, 1 µM (AID 2637;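 active = calcium signal ratio cut to more than 3 SD under the fully stimulated control mean yet still positive, in both repeats and the primary screen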;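 as to inhibition: percent of integrated ratio relative to wells lacking test compound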); settings: Fluo4 calcium flux, DAMGO, at 1 µM; stronger effect = higher value
[7] = target: Short transient receptor potential channel 4 (Mus musculus) (UniProt Q9QUQ5); assay: mouse TRPC4 channel activators, dose response, cell-based, HEK293 TRPC4/mu-opioid, Fluo-4 calcium (AID 434937;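 active = primary screen activator hit with a dose response curve and TRPC4 channel activation at any tested dose; inactive = no activation, no dose response, or not a primary hit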)
[8] = target: Short transient receptor potential channel 4 (Mus musculus) (UniProt Q9QUQ5); assay: TRPC4 positive allosteric modulators, dose response, cell-based, HEK293 TRPC4/mu-opioid, Fluo-4 calcium, EC20 DAMGO (AID 434941;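 active = earlier screen potentiator hit that boosts the TRPC4 ion channel at some dose, with a dose response; inactive = no potentiation, no dose response, or not a prior hit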;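 also: calcium entry triggered by an EC20 dose of DAMGO at the co-expressed mu-opioid receptor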)
[9] = target: Short transient receptor potential channel 6 (Mus musculus) (UniProt Q61143); assay: inhibition of mouse TRPC6 channel, confirmation, selectivity assay for TRPC4 inhibitor project, cell-based, HEK293, membrane potential dye, duplicate (AID 434948;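 active = active in primary screen and both duplicates, each dropping signal beyond three positive-control SD with fluorescence still positive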); settings: HEK293 TRPC6, membrane potential dye fluorescence, at 10 µM, stimulated with maximal-effect acetylcholine; stronger effect = higher value
[10] = target: Short transient receptor potential channel 6 (Mus musculus) (UniProt Q61143); assay: activation of mouse TRPC6 channel, confirmation, selectivity assay for TRPC4 activator project, cell-based, HEK293, membrane potential dye, duplicate (AID 434950;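 active = membrane potential signal rise above negative control mean plus 3 SD in both duplicates, also active in the earlier TRPC4 screen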); settings: HEK293 TRPC6, membrane potential fluorescence, at 10 µM; stronger effect = higher value
[11] = target: Short transient receptor potential channel 6 (Mus musculus) (UniProt Q61143); assay: TRPC6 potentiation by TRPC4 potentiator hits, confirmation, selectivity assay for TRPC4 potentiator project, HEK293 cells, membrane potential dye, duplicate (AID 434952;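 active = compound raising the membrane signal above positive-control mean plus 3 SD in both repeats, and a primary screen hit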); settings: HEK293 TRPC6, membrane potential dye fluorescence, at 10 µM, maximal acetylcholine added after compound; stronger effect = higher value
[12] = target: Short transient receptor potential channel 4 (Mus musculus) (UniProt Q9QUQ5); assay: calcium flux activators in TRPC4/5HT1a cells, counter-screen for TRPC4 activator project, cell-based, second counter screen, HEK293 TRPC4/5HT1a, Fluo-4 (AID 434977;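 active = calcium signal rise above buffer-control mean plus 5 SD in both duplicates, and also a hit in the primary screen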); settings: Fluo-4 calcium flux, at 10 µM; stronger effect = higher value
[13] = calcium flux inhibitors in TRPC4/5HT1a cells, confirmation, counter-screen for TRPC4 inhibitor project, cell-based, second counter screen, HEK293 TRPC4/5HT1a, Fluo-4 (AID 434978;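 active = primary screen active whose calcium signal fell more than 3 SD beyond the full-serotonin control mean in both duplicate plates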); settings: Fluo-4 calcium flux, at 10 µM, serotonin added to trigger calcium flux; stronger effect = higher value
[14] = system: TRPC4 (mouse), co-expressed with 5HT1a in HEK293; assay: calcium flux potentiators in TRPC4/5HT1a cells, confirmation, counter-screen for TRPC4 potentiator project, cell-based, second counter screen, HEK293 TRPC4/5HT1a, Fluo-4 (AID 434979;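 active = signal rise over 3 SD above mean of control wells given weak agonist, in both repeats and first screen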); settings: Fluo-4 calcium flux, at 10 µM, serotonin added at its EC20 dose; stronger effect = higher value
[15] = calcium flux activation in mu-opioid HEK293 cells, confirmation, counter-screen for TRPC4 activator project, cell-based, HEK293 mu-opioid receptor line (AID 449723;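 active = hit in primary screen, with calcium signal over 5 SD above buffer well mean in both duplicates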;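 also: counter screen cells carry the mu-opioid receptor alone and lack TRPC4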); settings: Fluo-4 calcium fluorescence, at 10 µM; stronger effect = higher value
[16] = calcium flux enhancement in mu-opioid HEK293 cells, confirmation, counter-screen for TRPC4 allosteric potentiator project, cell-based, HEK293 mu-opioid receptor line (AID 449724;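 active = calcium signal rise more than 3 SD above the low-dose agonist control mean, in both duplicate plates and the primary screen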); settings: Fluo-4 calcium flux, at 10 µM, compound added before EC20 DAMGO stimulus; stronger effect = higher value

Measured: inhibition

Short transient receptor potential channel 6 (Mus musculus), sequence (Q61143 whole entry, looked up): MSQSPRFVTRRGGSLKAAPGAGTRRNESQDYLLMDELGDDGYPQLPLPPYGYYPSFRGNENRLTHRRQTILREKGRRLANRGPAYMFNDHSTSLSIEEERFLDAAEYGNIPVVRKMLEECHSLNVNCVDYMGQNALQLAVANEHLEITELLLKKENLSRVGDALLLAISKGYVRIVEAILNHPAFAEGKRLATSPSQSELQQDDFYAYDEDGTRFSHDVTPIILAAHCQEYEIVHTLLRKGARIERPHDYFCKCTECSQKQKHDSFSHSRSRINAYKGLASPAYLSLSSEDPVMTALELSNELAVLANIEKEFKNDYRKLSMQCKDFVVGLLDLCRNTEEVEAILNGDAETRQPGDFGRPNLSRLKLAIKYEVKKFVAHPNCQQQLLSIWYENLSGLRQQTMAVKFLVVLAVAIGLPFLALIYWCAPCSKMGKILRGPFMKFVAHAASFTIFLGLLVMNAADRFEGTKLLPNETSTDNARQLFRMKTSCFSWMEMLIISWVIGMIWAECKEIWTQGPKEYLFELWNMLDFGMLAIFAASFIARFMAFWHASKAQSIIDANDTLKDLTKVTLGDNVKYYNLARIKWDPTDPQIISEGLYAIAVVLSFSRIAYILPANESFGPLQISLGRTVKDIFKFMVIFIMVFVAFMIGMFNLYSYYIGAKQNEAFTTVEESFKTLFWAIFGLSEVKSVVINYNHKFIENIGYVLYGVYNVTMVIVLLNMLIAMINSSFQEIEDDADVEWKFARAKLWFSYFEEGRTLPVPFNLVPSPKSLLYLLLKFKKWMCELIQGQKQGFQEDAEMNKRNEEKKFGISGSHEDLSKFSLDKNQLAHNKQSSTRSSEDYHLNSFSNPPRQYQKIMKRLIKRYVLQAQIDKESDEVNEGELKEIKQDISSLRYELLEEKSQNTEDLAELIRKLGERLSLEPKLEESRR
Short transient receptor potential channel 4 (Mus musculus), sequence (Q9QUQ5 whole entry, looked up): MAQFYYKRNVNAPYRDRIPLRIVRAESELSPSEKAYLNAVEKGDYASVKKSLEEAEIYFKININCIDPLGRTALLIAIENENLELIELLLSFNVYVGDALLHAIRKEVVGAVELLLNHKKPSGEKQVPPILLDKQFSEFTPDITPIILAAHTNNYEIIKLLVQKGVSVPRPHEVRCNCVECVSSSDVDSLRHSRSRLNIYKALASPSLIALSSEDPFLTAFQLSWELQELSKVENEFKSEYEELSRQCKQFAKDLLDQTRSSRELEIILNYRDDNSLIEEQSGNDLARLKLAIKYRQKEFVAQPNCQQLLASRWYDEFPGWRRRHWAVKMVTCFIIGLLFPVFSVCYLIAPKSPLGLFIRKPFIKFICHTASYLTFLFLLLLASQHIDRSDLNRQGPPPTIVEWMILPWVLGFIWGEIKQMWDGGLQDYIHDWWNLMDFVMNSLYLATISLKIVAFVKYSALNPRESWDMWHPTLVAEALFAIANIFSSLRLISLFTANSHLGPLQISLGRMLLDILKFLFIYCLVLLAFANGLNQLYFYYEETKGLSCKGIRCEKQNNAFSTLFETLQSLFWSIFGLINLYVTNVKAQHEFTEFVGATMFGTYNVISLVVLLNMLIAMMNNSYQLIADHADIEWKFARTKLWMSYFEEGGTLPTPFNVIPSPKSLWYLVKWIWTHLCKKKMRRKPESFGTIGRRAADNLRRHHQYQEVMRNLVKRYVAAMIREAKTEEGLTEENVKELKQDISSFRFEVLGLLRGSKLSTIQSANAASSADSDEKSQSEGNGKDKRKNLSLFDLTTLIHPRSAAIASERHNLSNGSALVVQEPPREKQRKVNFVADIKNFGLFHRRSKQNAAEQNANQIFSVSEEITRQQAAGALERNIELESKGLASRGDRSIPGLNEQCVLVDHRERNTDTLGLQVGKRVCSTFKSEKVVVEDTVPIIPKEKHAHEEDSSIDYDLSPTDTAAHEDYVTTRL

OCCNCc1cc(Br)ccc1OCc1ccc(Cl)cc1Cl
inactive: [1] | [2] | [3] | [4] | [6] | [7] | [8] | [9] | [10] | [11] | [12] | [14] | [15] | [16]
active: [5] 49% | [13] 24.9%

c1ccc(Cn2c(NCc3ccco3)nc3ccccc32)cc1
inactive: [1] | [2] | [3] | [4] | [7] | [8] | [9] | [10] | [11] | [12] | [14] | [15] | [16]
active: [5] 95% | [6] 75% | [13] 25.2%

O=C(c1cccc(C(=O)N2CCN(c3ccc(F)cc3)CC2)c1)N1CCN(c2ccc(F)cc2)CC1
active: [5] 88% | [6] 53% | [13] 42%
inactive: [1] | [2] | [3] | [4] | [7] | [8] | [9] | [10] | [11] | [12] | [14] | [15] | [16]

N#CCCn1cc(CNCc2ccccc2)c(-c2cccc([N+](=O)[O-])c2)n1
active: [5] 65% | [6] 36% | [13] 30.7%
inactive: [1] | [2] | [3] | [4] | [7] | [8] | [9] | [10] | [11] | [12] | [14] | [15] | [16]

Cc1cccc(-n2ccnc2CN2CCC(CO)(Cc3ccccc3)CC2)c1
active: [5] 70%
inactive: [1] | [2] | [3] | [4] | [6] | [7] | [8] | [9] | [10] | [11] | [12] | [13] | [14] | [15] | [16]

CCOc1ccccc1CN1CCN(Cc2cccc3nonc23)CC1CCO (centres undefined)
inactive: [1] | [2] | [3] | [4] | [5] | [6] | [7] | [8] | [9] | [10] | [11] | [12] | [13] | [14] | [15] | [16]

Cc1cc2cc(C#N)c(NCCNC(=S)NCCCN3CCOCC3)nc2cc1C
inactive: [1] | [2] | [3] | [4] | [6] | [7] | [8] | [9] | [10] | [11] | [12] | [14] | [15] | [16]
active: [5] 94% | [13] 26.6%

Cc1nc(N2CCN(c3ccccn3)CC2)c2c(C)c(C(=O)N3CCN(c4ccccc4F)CC3)sc2n1
inactive: [1] | [2] | [3] | [4] | [6] | [7] | [8] | [9] | [10] | [11] | [12] | [13] | [14] | [15] | [16]
active: [5] 93%

COc1cccc(Cn2c(Oc3ccccc3)nc3c2c(=O)n(C)c(=O)n3C)c1
active: [5] 81% | [6] 43% | [13] 40.4%
inactive: [1] | [2] | [3] | [4] | [7] | [8] | [9] | [10] | [11] | [12] | [14] | [15] | [16]

CC1CCc2c(sc3ncnc(SCC(=O)Nc4ccc(C(=O)O)cc4)c23)C1 (centres undefined)
active: [5] 88% | [6] 45%
inactive: [1] | [2] | [3] | [4] | [7] | [8] | [9] | [10] | [11] | [12] | [13] | [14] | [15] | [16]

COc1ccc(Nc2nc(N)c3ccccc3n2)c(OC)c1
inactive: [1] | [2] | [3] | [4] | [6] | [7] | [8] | [9] | [10] | [11] | [12] | [14] | [15] | [16]
active: [5] 93% | [13] 26.1%

COc1ccc(C(Nc2ccccn2)c2c(NC(=O)c3ccco3)sc(C)c2C)cc1OC (centres undefined)
inactive: [1] | [2] | [3] | [4] | [7] | [8] | [9] | [10] | [11] | [12] | [13] | [14] | [15] | [16]
active: [5] 78% | [6] 38%

O=C(Nc1ccnn1C1CCN(CCCC2CCCC2)CC1)c1ccccc1Cl
inactive: [1] | [2] | [3] | [4] | [6] | [7] | [8] | [9] | [10] | [11] | [12] | [13] | [14] | [15] | [16]
active: [5] 97%

CCCCNc1nc(-c2ccccc2)c(C(=O)OCC)cc1C#N
active: [5] 94% | [13] 15%
inactive: [1] | [2] | [3] | [4] | [6] | [7] | [8] | [9] | [10] | [11] | [12] | [14] | [15] | [16]
